Results filed as inconclusive are left out. Entries that show only a call come without a potency. Calls of active or inactive are those of the source. Unless noted, calls follow the shape of the dose curve; as a rule, active = well fitted curve in the direction sought with a large enough effect; inconclusive = small, poorly fitted or top-dose-only effect, or another doubt; inactive = no such curve, though single readings can be large; an effect the other way counts as inactive or inconclusive.
Experiments:
Furin (Homo sapiens) = Furin (Homo sapiens) (UniProt P09958); experiment: Furin counterscreen qHTS for Zika virus inhibitors (AID 1347149); also: nearly all actives have a fitted effect of over 70% in size; also: potency is read from the fitted curve at half-maximal effect;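 as to activity change, negative = inhibition: purified recombinant full-length human furin enzyme at 5 nM; fluorescence gain from furin cutting a BOC-RVRR-AMC peptide substrate over 15 min; top concentration of the series differs between compounds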
Chain of Furin (Homo sapiens) (P09958 whole entry, looked up): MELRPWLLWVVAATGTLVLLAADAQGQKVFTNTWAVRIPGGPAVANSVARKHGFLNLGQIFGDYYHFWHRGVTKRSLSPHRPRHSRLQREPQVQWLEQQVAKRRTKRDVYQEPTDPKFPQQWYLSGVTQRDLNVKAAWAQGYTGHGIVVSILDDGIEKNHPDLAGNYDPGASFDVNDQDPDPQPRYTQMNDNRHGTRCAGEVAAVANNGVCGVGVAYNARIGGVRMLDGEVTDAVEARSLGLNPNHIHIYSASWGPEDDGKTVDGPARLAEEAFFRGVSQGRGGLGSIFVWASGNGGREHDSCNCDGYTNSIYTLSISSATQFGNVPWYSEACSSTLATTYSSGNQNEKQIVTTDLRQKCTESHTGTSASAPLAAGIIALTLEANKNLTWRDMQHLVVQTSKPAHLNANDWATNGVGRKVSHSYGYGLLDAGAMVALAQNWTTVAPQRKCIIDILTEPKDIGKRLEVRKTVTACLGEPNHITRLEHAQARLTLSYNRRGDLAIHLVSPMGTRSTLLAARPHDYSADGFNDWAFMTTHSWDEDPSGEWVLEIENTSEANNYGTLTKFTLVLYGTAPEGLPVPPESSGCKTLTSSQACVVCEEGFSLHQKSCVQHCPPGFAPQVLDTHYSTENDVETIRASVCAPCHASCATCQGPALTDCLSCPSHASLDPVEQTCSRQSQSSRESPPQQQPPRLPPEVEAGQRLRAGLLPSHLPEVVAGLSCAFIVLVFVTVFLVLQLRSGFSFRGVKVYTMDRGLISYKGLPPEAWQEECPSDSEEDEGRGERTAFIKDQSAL
Method in brief: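 Fluorogenic cleavage of BOC-RVRR-AMC (2 microM final, Km ~15 µM) was monitored (ex 340, em 450 nm) at 37C after 15 min RT preincubation of 5 nM furin with compounds in HEPES pH 7.0 buffer with CaCl2 and Triton X-100. Percent inhibition was fitted to a 4-parameter Hill curve.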

[1] = test system: Zika virus NS2B-NS3 protease (linked construct); experiment: Confirmatory screen NINDS AMC qHTS for Zika virus inhibitors (AID 1347152); also: nearly all actives have a fitted effect of over 70% in size; also: potency is read from the fitted curve at half-maximal effect;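 as to activity change, negative = inhibition: AMC fluorescence gain from cleaved Bz-Nle-KRR-AMC substrate over 15 min; top concentration of the series differs between compounds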
Method in brief: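 Linked NS2B-NS3 protease, 1 nM, in 10 mM Tris-HCl pH 8.0, 0.01% Tween 20; compounds preincubated 15 min at room temperature. Nle-KRR-AMC 10 microM (Km 18.3 µM); 15-min fluorescence change (340/450 nm) fitted to 4-parameter Hill.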

[2] = test system: Zika virus NS2B-NS3 protease (unlinked complex); experiment: Confirmatory screen GU AMC qHTS for Zika virus inhibitors (AID 1347153); also: nearly all actives have a fitted effect of over 70% in size;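 as to potency: enzyme at 25 nM with substrate at 10 µM below its Km of 18.3 µM; potency is read from the fitted curve at half-maximal effect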
Method in brief: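 Unlinked NS2B-NS3 complex (25 nM) in 10 mM Tris-HCl pH 8.0, 0.01% Tween 20 preincubated 15 min with compound, then 10 microM Bz-Nle-KRR-AMC (Km 18.3 µM). Fluorescence change over 15 min, normalized, Hill-fitted.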

[3] = molecular target: Cytochrome P450 3A4 (Homo sapiens) (UniProt P08684); experiment: qHTS Assay for Inhibitors and Substrates of Cytochrome P450 3A4 (AID 884); also: nearly all actives have a fitted effect of over 50% in size
Chain of Cytochrome P450 3A4 (Homo sapiens) (P08684 whole entry, looked up): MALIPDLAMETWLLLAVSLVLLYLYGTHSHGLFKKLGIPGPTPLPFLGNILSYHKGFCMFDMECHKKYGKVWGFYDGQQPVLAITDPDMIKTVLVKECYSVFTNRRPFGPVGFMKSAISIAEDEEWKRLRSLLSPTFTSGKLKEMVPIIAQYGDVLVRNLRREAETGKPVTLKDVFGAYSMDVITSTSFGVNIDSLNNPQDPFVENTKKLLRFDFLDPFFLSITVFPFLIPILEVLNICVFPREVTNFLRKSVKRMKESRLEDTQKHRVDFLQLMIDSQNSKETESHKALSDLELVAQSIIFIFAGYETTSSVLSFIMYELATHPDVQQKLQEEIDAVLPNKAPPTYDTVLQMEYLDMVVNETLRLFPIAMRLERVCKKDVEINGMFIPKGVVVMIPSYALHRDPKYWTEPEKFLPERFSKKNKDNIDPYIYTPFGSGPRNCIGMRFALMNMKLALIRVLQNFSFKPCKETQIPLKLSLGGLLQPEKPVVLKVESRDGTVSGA
Method in brief: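 20 nM human CYP3A4 with 25 uM Luciferin-PPXE (at KM) in 200 mM KPO4, preincubated 10 min with compound; NADPH regeneration started a 60 min RT reaction. Luciferin detected by luminescence, normalized to 57 uM ketoconazole as full inhibition.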

[4] = Confirmation and Secondary Assay for Modulators of Hemoglobin Beta Chain Splicing at IVS2 654 locus (AID 910);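 also: HeLa cells stably carrying EGFP split by mutant beta-globin IVS2-654 intron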
Method in brief: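 HeLa cells stably expressing EGFP interrupted by β-globin IVS2-654 intron, seeded overnight in Opti-MEM/2% FCS, then treated 2 days at 37 °C. Restored splicing read as total peak GFP intensity per well by laser scanning cytometry (488 nm excitation, 500–520 nm emission); 500 nM antisense PNA as control.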

[5] = Confirmation and Secondary Assay for Modulators of Hemoglobin Beta Chain Splicing at IVS2 705 locus (AID 930);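 also: HeLa cells stably expressing the EGFP-705 splicing reporter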
Method in brief: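 HeLa cells stably carrying EGFP interrupted by mutant beta-globin IVS2-705 intron (CMV-driven) were seeded at 500 cells/well, treated next day with compound for 2 days at 37C; corrected splicing restores EGFP, read as total peak GFP intensity per well.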

[6] = qHTS Assay for Lipid Storage Modulators (AID 1519; calls by dose curve); conditions: Drosophila S3 cells, BODIPY lipid droplet/cell ratio, laser cytometry, cells loaded with oleic acid
Method in brief: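 Cells seeded at 5,000 per well were treated with compounds over a concentration series and loaded with oleic acid (400 uM, as added). Lipid droplet fluorescence (488 nm excitation, 500-530 nm channel) was read by laser-scanning cytometry and normalized to 20 uM Triacsin C.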

[7] = molecular target: Ubiquitin carboxyl-terminal hydrolase 1 (Homo sapiens) (UniProt O94782); experiment: Inhibitors of USP1/UAF1: Pilot qHTS (AID 504865);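 also: rhodamine fluorescence freed from ubiquitin-rhodamine substrate followed over time; top concentration of the series differs between compounds; nearly all actives have a fitted effect of over 35% in size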
Chain of Ubiquitin carboxyl-terminal hydrolase 1 (Homo sapiens) (O94782 whole entry, looked up): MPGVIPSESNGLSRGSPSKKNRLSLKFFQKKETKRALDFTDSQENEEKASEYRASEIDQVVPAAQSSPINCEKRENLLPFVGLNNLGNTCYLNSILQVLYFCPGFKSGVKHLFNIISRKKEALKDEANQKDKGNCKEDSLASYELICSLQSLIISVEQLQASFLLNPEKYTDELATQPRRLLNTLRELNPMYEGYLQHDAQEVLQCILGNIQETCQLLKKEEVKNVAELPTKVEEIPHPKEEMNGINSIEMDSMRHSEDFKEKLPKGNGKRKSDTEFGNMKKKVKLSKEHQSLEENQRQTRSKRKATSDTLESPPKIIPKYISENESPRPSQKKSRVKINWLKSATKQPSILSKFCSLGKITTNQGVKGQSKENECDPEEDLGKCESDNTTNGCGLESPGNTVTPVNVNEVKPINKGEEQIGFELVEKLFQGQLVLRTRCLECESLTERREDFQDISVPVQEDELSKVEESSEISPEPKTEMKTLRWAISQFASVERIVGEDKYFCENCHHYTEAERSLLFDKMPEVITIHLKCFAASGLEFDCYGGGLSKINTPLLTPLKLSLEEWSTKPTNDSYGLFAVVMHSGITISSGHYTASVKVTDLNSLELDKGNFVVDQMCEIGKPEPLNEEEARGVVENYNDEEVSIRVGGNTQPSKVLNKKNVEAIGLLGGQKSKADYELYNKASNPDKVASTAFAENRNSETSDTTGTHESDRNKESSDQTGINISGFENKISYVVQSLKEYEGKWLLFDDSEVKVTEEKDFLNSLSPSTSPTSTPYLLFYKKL
Method in brief: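 USP1/UAF1 complex at 1 nM preincubated 15 min at room temperature with compound, then Ub-Rho substrate added at 150 nM final. Fluorescence (480/540 nm) read kinetically in 50 mM HEPES pH 7.8, 0.5 mM EDTA, 1 mM TCEP, 0.1 mg/ml BSA, 0.01% Tween-20.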

[8] = test system: Zika virus NS2B-NS3 protease (unlinked); experiment: Optimization of GU AMC qHTS for Zika virus inhibitors: Unlinked NS2B-NS3 protease assay (AID 1347151); also: nearly all actives have a fitted effect of over 80% in size
Method in brief: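 Noncovalent NS2B hydrophilic domain–NS3 protease complex (25 nM final) in 10 mM Tris-HCl pH 8.0, 0.01% Tween 20; AMC substrate, room temperature 15 min (~20% conversion); fluorescence change normalized, 4-parameter Hill fit.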

[9] = Vero cells viability qHTS for Zika virus inhibitors (AID 1347167)
Method in brief: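 Cells seeded at 2.5 x 10^5 cells/mL in DMEM with 4% FBS and attached overnight at 37 degrees C, then exposed to compound for 24 to 48 hours. Viability read as ATP content by CellTiter Glo luminescence.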

[10] = Tertiary RLuc qRT-PCR qHTS assay for Zika virus inhibitors (AID 1347169); also: potency is read from the fitted curve at half-maximal effect; nearly all actives have a fitted effect of over 55% in size
Method in brief: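 Vero cells (1,000/well) infected with recombinant ZIKV-RLuc (Cambodian) at MOI 1-2 after compound addition, 48-72 hrs at 37 degrees C. Live-cell Renilla luciferase substrate added; luminescence read after 1-1.5 hrs.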

[11] = test system: Zika virus NS2B-NS3 protease (linked construct); experiment: 384 well plate NINDS Rhodamine confirmatory qHTS for Zika virus inhibitors (AID 1347164);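 also: fluorescence from protease cleavage of Ac-LKRR-rhodamine 110 substrate; potency is read from the fitted curve at half-maximal effect; nearly all actives have a fitted effect of over 65% in size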
Method in brief: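 Linked NS2B-NS3 protease (final 5, 30 or 60 nM) preincubated ~15 minutes with compounds, then 10 microM Ac-LKRR-Rhodamine 110 added. Fluorescence (485/538 nm) read after 25 minutes at room temperature, normalized to no-enzyme and no-inhibitor controls.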

**Q.** With O=C(Nc1ccc(Oc2ccccc2)cc1)O[C@@H]1CO[C@H]2[C@@H]1OC[C@@H]2NS(=O)(=O)c1ccc(Cl)cc1 as the compound, how does the Potency (Furin (Homo sapiens)) read?
**A.** inactive

**Q.** And the Potency [1]?
**A.** inactive

**Q.** And the Potency [2]?
**A.** inactive

**Q.** What does the source list for CC1O[C@@H](O[C@@H]2C(O)C[C@H](O[C@@H]3C(O)C[C@@H](OC4CC[C@@]5(C)C6CC(O)[C@@]7(C)C(C8=CC(=O)OC8)CC[C@@]7(O)C6CC[C@@H]5C4)OC3C)OC2C)CC(O)[C@H]1O (stereo partly specified)?
**A.** Potency [3]: inactive; outcome [4]: inactive; outcome [5]: inactive; activity change, negative = inhibition ([6]; at 57.5 µM (top of the series)): 7.91% (inactive); max response ([6]; measured here: cell count channel max response): 11.2%; max response ([6]; measured here: lipid channel max response): 22.9%; Potency [7]: inactive; Potency (Furin (Homo sapiens)): inactive; Potency [8]: inactive; Potency [9]: inactive; Potency [10]: 1.17 µM (active)

**Q.** Which results are given for CC(C)(C)c1ccc(NC(=O)O[C@@H]2CO[C@H]3[C@@H]2OC[C@@H]3Nc2nccc(-c3ccc(-c4ccccc4)cc3)n2)cc1?
**A.** Potency (Furin (Homo sapiens)): 62.2 µM (active); Potency [1]: inactive; Potency [2]: inactive

**Q.** For O=C(O)COc1ccc(-c2nccc3c2C(=O)N(Cc2ccccc2)CC(COc2cccc(C(F)(F)F)c2)O3)cc1 (stereo unspecified), which Potency (Furin (Homo sapiens)) is on record?
**A.** inactive

**Q.** What about the Potency [1] of the same compound?
**A.** 55.5 µM (active)

**Q.** What about the Potency [2] of the same compound?
**A.** 44.1 µM (active)

**Q.** And the Potency [11]?
**A.** 35.5 µM (active)
